T cruzi growth-1 – T. cruzi proliferation inhibition; hit rate 5.9% among 77,000; T. cruzi beta-gal in NIH3T3, GalScreen luminescence, 90 h; inhibition, % at 8.34 µM; AID 624255;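 active = mean inhibition above about 93%, with at least 55% of replicates each passing it, limit read from the data, passing the limit was not always enough; inconclusive = only one of those two conditions holds; inactive = neither condition holds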
C diff HTS – C. difficile growth inhibition | Clostridium difficile clinical isolate growth, OD600, 24 h; hits give low values | hit rate 0.25% among 86,000 | AID 1259249 | growth activity, negative = inhibition, % at 16 µg/mL (by protocol);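 active = mean growth activity at or below -80% and every replicate also at or below -80%; inconclusive = mean at or below -80% but some replicate above -80%; inactive = mean growth activity above -80%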;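 also: 0% = DMSO wells and -100% = levofloxacin 16 µg/mL wells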
T cruzi growth-2 – inhibitors of T. cruzi proliferation; shares compounds with T cruzi growth-1; T. cruzi beta-gal in NIH3T3, GalScreen luminescence, 90 h; inhibition, % at 8.35 µM; hit rate 72% among 5,600;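 active = mean replicate inhibition above about 95% and at least 55% of replicates individually reaching it, limit read from the data; inconclusive = only one of the two criteria is met; inactive = neither criterion is met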
T cruzi growth-3 – blocks T. cruzi growth in NIH3T3 host cells. T. cruzi beta-gal in NIH3T3, GalScreen luminescence, 90 h. shares compounds with T cruzi growth-1. hit rate 21% among 5,600. inhibition, % at 2.09 µM. AID 651740;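 active = mean inhibition above about 95%, with at least 55% of replicates also reaching it, limit read from the data; inconclusive = meets just one of the two conditions; inactive = meets neither condition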;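 also: plate controls were neutral control median for no effect and positive control median for full effect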
3T3 cytotox – cytotoxicity in mouse NIH/3T3 fibroblasts; hit rate 14% among 5,600; NIH/3T3 viability, CellTiter-Glo ATP luminescence, 90 h; AID 651742; shares compounds with T cruzi growth-1; cytotoxicity (signal decrease), % at 8.35 µM;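 active = mean signal decrease across replicates above about 35% based on untreated-well scatter, with enough replicates individually passing, limit read from the data; inconclusive = no rule stated though some were filed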;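 also: 0% = median of neutral control wells and 100% = median of positive control wells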
NIH3T3 tox 2 – cytotoxicity in mouse NIH/3T3 fibroblasts; inhibition, % at 24.9 µM; NIH/3T3 viability, CellTiter-Glo ATP luminescence, 90 h; hit rate 56% among 5,600; shares compounds with T cruzi growth-1;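 active = mean loss of cell viability signal at or above a set limit, and enough replicates individually reaching it; inconclusive = meets only the mean limit or only the replicate share; inactive = meets neither condition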;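 also: 0% = median of neutral control wells and 100% = median of positive control wells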
* hit, by the source's call; ? = inconclusive; . = no result given. Shown is part of a subset that was picked to be rich in hits.

SMILES	T cruzi growth-1	C diff HTS	T cruzi growth-2	T cruzi growth-3	3T3 cytotox	NIH3T3 tox 2
COCCNC(=O)[C@H]1[C@H](CO)[C@H]2Cn3c(ccc(-c4ccc(OC)cc4)c3=O)[C@@H]1N2C(=O)NC(C)C	100.3*	4.1	18.2	-23.0	14.0	18.7
CCc1cnc(N2[C@H](C#N)[C@@H](c3ccc(C#Cc4ccccc4F)cc3)[C@H]2CO)s1	111.4*	0.6	103.3*	101.4*	11.2	27.7*
C[C@@H]1CN([C@H](C)CO)C(=O)c2cc(C#CCN(C)C)cnc2O[C@H]1CN(C)Cc1ccccc1F	100.9*	-1.3	83.3	29.3	14.7	4.8
CO[C@@H]1CN(C)C(=O)c2cc(NC(=O)Nc3ccccc3F)ccc2OC[C@@H](C)N(Cc2ccccc2F)C[C@H]1C	52.4	-0.2	.	.	.	.
C[C@@H]1CN([C@@H](C)CO)C(=O)c2cc(/C=C/c3ccccc3)cnc2O[C@H]1CN(C)Cc1ccccc1	132.5*	21.4	107.0*	108.7*	24.5	103.8*
COc1ccc(S(=O)(=O)Nc2ccc3c(c2)C(=O)N([C@H](C)CO)C[C@H](C)[C@H](CN(C)S(=O)(=O)c2ccc(F)cc2)OCCCC[C@H](C)O3)cc1	80.3	6.3	.	.	.	.
O=C(NCC[C@@H]1CC[C@H](NS(=O)(=O)c2ccc(Cl)cc2)[C@@H](CO)O1)c1ccc2c(c1)OCO2	31.1	-8.8	.	.	.	.
CN(C)CC#Cc1ccc([C@@H]2[C@@H](CO)N3CCCCN(C(=O)Nc4cc(F)ccc4F)C[C@@H]23)cc1	106.4*	11.9	101.1*	34.5	-17.4	45.3*
C[C@H]1CCCCO[C@H](CN(C)C(=O)C2CCCCC2)[C@@H](C)CN([C@@H](C)CO)C(=O)c2cc(NS(=O)(=O)c3ccc(Cl)cc3)ccc2O1	?	6.0	104.1*	75.6	-37.2	99.0*
CS(=O)(=O)N1[C@H](CO)[C@H](c2ccc(C#Cc3cccc(F)c3)cc2)[C@@H]1C#N	89.3	15.2	.	.	.	.
CCCNC(=O)N(C)C[C@@H]1Oc2cc(-c3cccnc3)ccc2S(=O)(=O)N([C@H](C)CO)C[C@@H]1C	7.0	-1.0	.	.	.	.
CCCC(=O)N1C[C@H]2[C@@H](c3ccccc31)[C@@H](CO)N2C(=O)Nc1ccc(F)cc1	24.3	12.2	.	.	.	.
C[C@H]1CCCCO[C@H](CN(C)Cc2ccccc2)[C@@H](C)CN([C@@H](C)CO)C(=O)c2cc(NS(=O)(=O)c3ccc(F)cc3)ccc2O1	-41.9	10.7	.	.	.	.
C[C@@H]1CCCCO[C@@H](CN(C)Cc2ccccc2)[C@@H](C)CN([C@@H](C)CO)C(=O)c2cc(NS(=O)(=O)c3ccccc3)ccc2O1	-5.5	.	.	.	.	.
CC(C)NC(=O)N(C)C[C@H]1Oc2cc(-c3ccccc3)ccc2S(=O)(=O)N([C@H](C)CO)C[C@H]1C	56.2	-7.0	.	.	.	.
CCC(=O)N(C)C[C@H]1Oc2cc(C#CCC(C)C)ccc2S(=O)(=O)N([C@H](C)CO)C[C@@H]1C	55.3	-1.9	.	.	.	.
O=C(C[C@H]1CC[C@@H]2[C@H](COC[C@H](O)CN2S(=O)(=O)c2ccc(Cl)cc2)O1)NCc1ccc(Cl)c(Cl)c1	73.6	.	.	.	.	.
OC[C@@H]1[C@H](c2ccc(-c3ccc(F)cc3)cc2)[C@H]2CN(CCC(F)(F)F)CCCCN12	75.1	38.3	.	.	.	.
CCCC#Cc1ccc2c(c1)[C@@H]1[C@@H](CCN1S(=O)(=O)c1ccccc1OC)[C@@H](CO)N2	.	0.8	.	.	.	.
COc1cccc(NC(=O)N2[C@@H](CO)[C@H](c3ccccc3)[C@@H]2CNC(C)C)c1	102.3*	-2.4	100.9*	41.8	-17.7	-13.1
CNC(=O)C[C@H]1CC[C@H]2[C@H](COc3ccc(NC(=O)c4ccccc4Cl)cc3C(=O)N2C)O1	25.8	-2.0	.	.	.	.
CCCNC(=O)N1[C@H](CO)[C@H](c2ccccc2)[C@@H]1CNC(=O)c1cccc(F)c1	97.9*	3.9	85.7	33.2	-0.1	37.3
O=C(c1ccc(F)cc1)N1CCCCN2[C@H](CO)[C@@H](c3ccc(-c4ccccc4)cc3)[C@@H]2C1	87.8	40.3	.	.	.	.
C[C@@H]1CCCCO[C@H](CN(C)Cc2ccc3c(c2)OCO3)[C@H](C)CN([C@@H](C)CO)C(=O)c2cc(NC(=O)Nc3ccc(F)cc3)ccc2O1	105.3*	12.2	105.4*	102.8*	8.0	103.9*
COc1ccc(C#Cc2ccc([C@H]3[C@H](CO)N4CCCCN(C(=O)Nc5ccc(F)cc5)C[C@@H]34)cc2)cc1	62.7	4.0	.	.	.	.
SMILES	T cruzi growth-1	C diff HTS	T cruzi growth-2	T cruzi growth-3	3T3 cytotox	NIH3T3 tox 2
CS(=O)(=O)Nc1ccc2c(c1)[C@@H]1C[C@@H](CC(=O)N3CCc4ccccc4C3)O[C@@H](CO)[C@@H]1O2	.	-5.6	.	.	.	.
Cc1ccc(S(=O)(=O)Nc2ccc3c(c2)C(=O)N([C@H](C)CO)C[C@H](C)[C@H](CN(C)C(=O)C2CCCCC2)OCCCC[C@H](C)O3)cc1	84.3	-2.5	.	.	.	.
C[C@@H]1CN([C@H](C)CO)C(=O)Cc2cc(NS(=O)(=O)c3ccc(F)cc3)ccc2O[C@@H]1CN(C)Cc1ccccc1	88.2	-8.4	.	.	.	.
CCC(=O)Nc1ccc2c(c1)C(=O)N(C)[C@@H]1CC[C@@H](CC(=O)NCCCN(C)C)O[C@@H]1CO2	53.7	-6.1	.	.	.	.
C[C@@H]1CN([C@H](C)CO)C(=O)c2cccc(NC(=O)Nc3ccc(F)cc3)c2O[C@H]1CN(C)Cc1ccncc1	34.9	1.5	.	.	.	.
N#C[C@@H]1[C@H](c2ccc(C#Cc3ccc(F)cc3)cc2)[C@@H](CO)N1C(=O)C1CCC1	92.6	-20.5	.	.	.	.
O=C(N[C@H]1CC[C@H](CCNS(=O)(=O)c2ccccc2)O[C@H]1CO)c1cnccn1	-8.5	-1.9	.	.	.	.
CC(=O)Nc1ccc2c(c1)C(=O)N(C)[C@@H]1CC[C@H](CC(=O)NCCCN3CCOCC3)O[C@@H]1CO2	2.1	-3.6	.	.	.	.
O=S(=O)(Cc1ccccc1)N1CCCCN2[C@@H](CO)[C@H](c3ccc(C#Cc4ccccc4)cc3)[C@@H]2C1	116.7*	5.6	100.1*	82.1	51.2*	106.0*
Cn1cnc(S(=O)(=O)N2CCCCN3[C@H](CO)[C@@H](c4ccc(-c5ccccc5)cc4)[C@@H]3C2)c1	99.6*	-5.7	65.2	-2.4	11.3	27.6*
COc1ccccc1-c1ccc2c(c1)O[C@@H](CN(C)S(=O)(=O)c1ccccc1)[C@H](C)CN([C@H](C)CO)S2(=O)=O	?	7.5	104.9*	49.7	37.1*	39.3*
N#C[C@H]1[C@@H](c2ccccc2)[C@H](CO)N1S(=O)(=O)c1cccc(F)c1	-11.4	5.0	.	.	.	.
C[C@@H]1CCCCO[C@H](CN(C)S(=O)(=O)c2ccc(Cl)cc2)[C@H](C)CN([C@@H](C)CO)C(=O)c2cc(NS(=O)(=O)c3ccc(F)cc3)ccc2O1	72.6	4.1	.	.	.	.
CC(=O)N(C)C[C@@H]1Oc2cc(C#CC3CCCCC3)ccc2S(=O)(=O)N([C@H](C)CO)C[C@H]1C	?	-15.9	107.6*	93.1	32.4	63.9*
N#C[C@H]1[C@H](c2ccccc2C2=CCCCC2)[C@@H](CO)N1S(=O)(=O)c1ccccc1	.	-6.7	.	.	.	.

Screens deposited in PubChem BioAssay by Broad Institute.
